Data from the supplement of paper PMC10849652.
Of roughly 7,900 targets only a part is listed; those with a hit were picked by preference. About 0.6% of all pairs of compound and target were hits.

compound: c1ccc([C@@H]2C[C@H]2NC2CCNCC2)cc1; experiment: log2 fold change, soluble protein after heating vs DMSO (PISA); higher = thermal stabilisation; K562 cells, 10 uM, 30 min; active = over 0.2 and 3.5 SD of the protein, either way, in both replicates (recomputed)
Procedure, shortened: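 Soluble protein was quantified by TMTpro 16plex LC-MS/MS after channel sums were equalised. It was obtained as the supernatant after 21,000xg for 90 min from pooled aliquots of K562 cells (2×10^6 cells/mL, 10 μM compound, 30 min) heated for 3 min across 48°C-58°C and extracted in PBS with 0.5% NP-40 at 4°C. Thermal stability values are relative to control samples and come from duplicates. They are given as log2 fold changes.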

UniProt P53367, sequence (P53367 whole entry, looked up): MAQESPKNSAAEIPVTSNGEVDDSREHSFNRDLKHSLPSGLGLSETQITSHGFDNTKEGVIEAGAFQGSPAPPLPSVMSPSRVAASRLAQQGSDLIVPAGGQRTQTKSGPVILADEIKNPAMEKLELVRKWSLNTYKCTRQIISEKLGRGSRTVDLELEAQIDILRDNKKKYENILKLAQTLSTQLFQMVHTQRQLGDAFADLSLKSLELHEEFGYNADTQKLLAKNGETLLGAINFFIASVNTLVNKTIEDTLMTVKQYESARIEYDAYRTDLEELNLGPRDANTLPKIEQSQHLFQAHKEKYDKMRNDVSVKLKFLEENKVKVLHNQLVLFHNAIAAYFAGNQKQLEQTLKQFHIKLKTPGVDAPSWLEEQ
UniProt Q7L1Q6, sequence (Q7L1Q6 whole entry, looked up): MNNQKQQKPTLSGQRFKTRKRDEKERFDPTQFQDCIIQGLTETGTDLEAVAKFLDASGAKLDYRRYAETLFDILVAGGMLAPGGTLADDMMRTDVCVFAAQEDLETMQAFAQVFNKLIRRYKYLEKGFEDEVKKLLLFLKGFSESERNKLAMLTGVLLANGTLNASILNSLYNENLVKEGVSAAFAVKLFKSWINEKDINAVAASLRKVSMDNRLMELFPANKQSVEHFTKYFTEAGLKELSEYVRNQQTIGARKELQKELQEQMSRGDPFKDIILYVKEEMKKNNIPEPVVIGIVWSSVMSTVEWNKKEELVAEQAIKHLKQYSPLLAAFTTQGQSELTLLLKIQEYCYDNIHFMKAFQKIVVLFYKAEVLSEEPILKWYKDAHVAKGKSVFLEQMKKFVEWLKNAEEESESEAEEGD
UniProt P11117, sequence (P11117 whole entry, looked up): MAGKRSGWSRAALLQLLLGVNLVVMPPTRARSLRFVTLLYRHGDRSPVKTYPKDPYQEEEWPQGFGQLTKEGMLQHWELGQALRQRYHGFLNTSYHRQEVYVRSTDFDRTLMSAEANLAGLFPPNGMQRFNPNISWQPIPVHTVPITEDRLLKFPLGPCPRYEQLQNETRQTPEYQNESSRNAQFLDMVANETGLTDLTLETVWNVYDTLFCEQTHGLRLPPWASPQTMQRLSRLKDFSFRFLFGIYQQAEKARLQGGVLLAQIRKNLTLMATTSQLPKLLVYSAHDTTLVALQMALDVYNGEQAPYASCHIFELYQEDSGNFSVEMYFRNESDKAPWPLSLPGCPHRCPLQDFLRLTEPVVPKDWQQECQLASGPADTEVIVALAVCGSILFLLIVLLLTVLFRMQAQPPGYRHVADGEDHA
UniProt Q96GS6, sequence (Q96GS6 whole entry, looked up): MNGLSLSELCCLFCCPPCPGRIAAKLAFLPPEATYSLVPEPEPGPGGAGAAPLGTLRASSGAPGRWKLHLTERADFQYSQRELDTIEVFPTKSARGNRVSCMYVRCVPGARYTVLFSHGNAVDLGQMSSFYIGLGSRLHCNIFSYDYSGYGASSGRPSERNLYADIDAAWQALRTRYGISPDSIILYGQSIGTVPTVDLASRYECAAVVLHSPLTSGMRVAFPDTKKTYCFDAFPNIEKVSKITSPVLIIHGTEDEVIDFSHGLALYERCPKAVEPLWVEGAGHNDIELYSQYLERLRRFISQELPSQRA
UniProt Q10589, sequence (Q10589 whole entry, looked up): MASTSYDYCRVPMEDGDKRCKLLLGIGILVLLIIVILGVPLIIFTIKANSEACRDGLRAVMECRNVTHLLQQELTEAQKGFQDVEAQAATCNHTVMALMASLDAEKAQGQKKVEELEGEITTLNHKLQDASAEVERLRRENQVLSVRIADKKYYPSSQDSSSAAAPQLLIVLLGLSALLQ
UniProt Q9P287, sequence (Q9P287 whole entry, looked up): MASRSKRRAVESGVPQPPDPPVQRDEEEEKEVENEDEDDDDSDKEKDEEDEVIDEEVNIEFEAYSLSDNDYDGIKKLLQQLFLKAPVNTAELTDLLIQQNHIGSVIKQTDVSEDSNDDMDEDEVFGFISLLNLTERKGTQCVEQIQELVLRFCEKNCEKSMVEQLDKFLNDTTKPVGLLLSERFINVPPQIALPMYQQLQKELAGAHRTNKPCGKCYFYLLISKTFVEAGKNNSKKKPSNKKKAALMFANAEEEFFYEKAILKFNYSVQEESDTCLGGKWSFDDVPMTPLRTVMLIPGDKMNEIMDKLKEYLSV
UniProt O14981, sequence (O14981 whole entry, looked up): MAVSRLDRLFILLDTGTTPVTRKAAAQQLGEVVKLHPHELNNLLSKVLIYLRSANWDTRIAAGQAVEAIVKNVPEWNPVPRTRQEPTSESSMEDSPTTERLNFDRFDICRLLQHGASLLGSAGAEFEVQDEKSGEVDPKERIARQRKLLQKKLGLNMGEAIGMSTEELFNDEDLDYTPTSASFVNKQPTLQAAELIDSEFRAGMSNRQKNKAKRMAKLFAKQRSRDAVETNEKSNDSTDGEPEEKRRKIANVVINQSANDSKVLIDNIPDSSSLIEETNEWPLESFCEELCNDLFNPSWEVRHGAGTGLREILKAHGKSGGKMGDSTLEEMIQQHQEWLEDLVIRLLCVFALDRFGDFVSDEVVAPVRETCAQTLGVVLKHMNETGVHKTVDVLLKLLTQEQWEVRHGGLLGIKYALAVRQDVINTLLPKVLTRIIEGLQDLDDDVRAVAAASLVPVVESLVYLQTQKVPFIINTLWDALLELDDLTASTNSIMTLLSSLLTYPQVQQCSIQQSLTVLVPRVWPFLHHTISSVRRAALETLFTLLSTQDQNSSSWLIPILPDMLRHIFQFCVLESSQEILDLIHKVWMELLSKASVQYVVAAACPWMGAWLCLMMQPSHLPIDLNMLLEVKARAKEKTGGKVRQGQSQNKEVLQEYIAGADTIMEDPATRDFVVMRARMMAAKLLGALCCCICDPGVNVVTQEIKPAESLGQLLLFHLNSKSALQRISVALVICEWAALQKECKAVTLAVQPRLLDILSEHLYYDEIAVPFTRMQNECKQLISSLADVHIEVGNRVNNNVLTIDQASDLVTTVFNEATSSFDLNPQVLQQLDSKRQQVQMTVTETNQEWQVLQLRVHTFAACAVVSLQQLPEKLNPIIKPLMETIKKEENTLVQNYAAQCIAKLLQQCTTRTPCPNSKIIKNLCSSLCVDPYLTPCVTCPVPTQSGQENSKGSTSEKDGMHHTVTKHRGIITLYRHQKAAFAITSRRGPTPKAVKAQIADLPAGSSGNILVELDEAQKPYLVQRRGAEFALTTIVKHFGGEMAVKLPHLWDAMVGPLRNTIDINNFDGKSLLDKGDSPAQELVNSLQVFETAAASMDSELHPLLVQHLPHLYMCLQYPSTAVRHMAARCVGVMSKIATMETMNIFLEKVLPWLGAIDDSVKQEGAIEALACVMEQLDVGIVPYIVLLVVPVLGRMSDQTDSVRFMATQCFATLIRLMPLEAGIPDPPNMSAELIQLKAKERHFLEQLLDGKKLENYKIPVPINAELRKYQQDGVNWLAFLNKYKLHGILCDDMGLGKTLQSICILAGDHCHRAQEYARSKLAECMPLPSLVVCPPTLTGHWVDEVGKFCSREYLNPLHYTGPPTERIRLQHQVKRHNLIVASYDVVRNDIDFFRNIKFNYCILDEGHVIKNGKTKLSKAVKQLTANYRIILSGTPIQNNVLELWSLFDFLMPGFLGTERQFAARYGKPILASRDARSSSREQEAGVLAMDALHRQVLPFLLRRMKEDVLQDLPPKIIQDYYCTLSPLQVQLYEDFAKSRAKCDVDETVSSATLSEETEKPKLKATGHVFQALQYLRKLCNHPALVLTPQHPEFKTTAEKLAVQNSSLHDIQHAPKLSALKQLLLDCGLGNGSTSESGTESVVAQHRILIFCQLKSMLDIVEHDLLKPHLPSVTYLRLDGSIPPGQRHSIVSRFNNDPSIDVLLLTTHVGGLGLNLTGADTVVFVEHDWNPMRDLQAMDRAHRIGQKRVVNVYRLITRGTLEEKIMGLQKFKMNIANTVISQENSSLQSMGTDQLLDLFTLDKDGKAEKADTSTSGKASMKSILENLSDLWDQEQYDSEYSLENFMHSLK
UniProt P49189, sequence (P49189 whole entry, looked up): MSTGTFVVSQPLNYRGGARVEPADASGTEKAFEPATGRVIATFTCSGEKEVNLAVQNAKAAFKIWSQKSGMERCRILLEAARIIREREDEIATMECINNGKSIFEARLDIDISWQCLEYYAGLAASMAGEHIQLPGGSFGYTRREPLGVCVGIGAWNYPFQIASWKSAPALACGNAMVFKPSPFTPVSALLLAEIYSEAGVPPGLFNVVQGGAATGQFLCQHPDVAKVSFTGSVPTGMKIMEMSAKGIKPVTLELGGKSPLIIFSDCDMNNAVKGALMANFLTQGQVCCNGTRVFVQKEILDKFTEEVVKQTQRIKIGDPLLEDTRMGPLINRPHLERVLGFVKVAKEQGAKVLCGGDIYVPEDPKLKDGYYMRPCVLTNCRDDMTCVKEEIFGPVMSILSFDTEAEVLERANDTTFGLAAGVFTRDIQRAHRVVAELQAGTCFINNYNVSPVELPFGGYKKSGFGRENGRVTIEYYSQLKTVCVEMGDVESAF
UniProt Q9UII2, sequence (Q9UII2 whole entry, looked up): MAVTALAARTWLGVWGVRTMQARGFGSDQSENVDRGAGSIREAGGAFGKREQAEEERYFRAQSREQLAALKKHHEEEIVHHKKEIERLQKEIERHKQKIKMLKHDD
UniProt Q9Y679, sequence (Q9Y679 whole entry, looked up): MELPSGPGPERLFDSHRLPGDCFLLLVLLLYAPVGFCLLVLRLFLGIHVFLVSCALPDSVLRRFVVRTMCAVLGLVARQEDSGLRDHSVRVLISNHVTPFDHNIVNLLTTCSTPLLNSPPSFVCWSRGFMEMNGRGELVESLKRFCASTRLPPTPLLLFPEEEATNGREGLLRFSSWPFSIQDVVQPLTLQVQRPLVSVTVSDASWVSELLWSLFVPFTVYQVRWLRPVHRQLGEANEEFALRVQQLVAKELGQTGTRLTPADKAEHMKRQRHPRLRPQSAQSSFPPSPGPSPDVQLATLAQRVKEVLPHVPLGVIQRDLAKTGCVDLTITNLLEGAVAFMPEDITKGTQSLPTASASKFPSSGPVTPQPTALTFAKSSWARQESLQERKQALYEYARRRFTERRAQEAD

Target | log2 fold change
ALDH9A1 isoform 3 (UniProt P49189) | 0.028 (inactive)
AP2A1 (UniProt O95782) | -0.005 (inactive)
ACP2 (UniProt P11117) | 0.024 (inactive)
ATIC (UniProt P31939) | -0.012 (inactive)
BTAF1 (UniProt O14981) | 0.055 (inactive)
ATP1A4 (UniProt Q13733) | 0.056 (inactive)
ADPRHL2 (UniProt Q9NX46) | -0.087 (inactive)
ABHD17A isoform 2 (UniProt Q96GS6) | -0.012 (inactive)
ATP5IF1 (UniProt Q9UII2) | -0.079 (inactive)
BCCIP isoform 2 (UniProt Q9P287) | 0.014 (inactive)
AP2A2 isoform 2 (UniProt O94973) | 0.028 (inactive)
BST2 (UniProt Q10589) | 0.055 (inactive)
BZW1 isoform 3 (UniProt Q7L1Q6) | -0.017 (inactive)
AGPAT3 isoform 3 (UniProt Q9NRZ7) | -0.024 (inactive)
ACO2 (UniProt Q99798) | -0.046 (inactive)
ARAF (UniProt P10398) | 0.027 (inactive)
ATP1B3 (UniProt P54709) | 0.006 (inactive)
ANXA5 (UniProt P08758) | -0.022 (inactive)

Target | log2 fold change
ARHGAP1 (UniProt Q07960) | 0.002 (inactive)
ADH5 (UniProt P11766) | 0.017 (inactive)
ARFRP1 (UniProt Q13795) | 0.029 (inactive)
BLOC1S3 (UniProt Q6QNY0) | -0.06 (inactive)
BCAP29 isoform 2 (UniProt Q9UHQ4) | 0.032 (inactive)
BPHL (UniProt Q86WA6) | -0.065 (inactive)
AUP1 (UniProt Q9Y679) | -0.051 (inactive)
ACACB (UniProt O00763) | 0.007 (inactive)
BRAF (UniProt P15056) | -0.027 (inactive)
ATP1A1 (UniProt P05023) | -0.01 (inactive)
AP2B1 isoform 2 (UniProt P63010) | -0.002 (inactive)
AKR1C3 (UniProt P42330) | -0.156 (inactive)
AAR2 (UniProt Q9Y312) | -0.012 (inactive)
ARFIP1 (UniProt P53367) | -0.03 (inactive)
ADRM1 (UniProt Q16186) | -0.01 (inactive)
AASDH (UniProt Q4L235) | 0.037 (inactive)
ARFGAP2 (UniProt Q8N6H7) | 0.006 (inactive)
ARL6IP6 (UniProt Q8N6S5) | 0.118 (inactive)
